Laboratory results: PubChem BioAssay AID1745850 (National Center for Advancing Translational Sciences (NCATS), 2022)
The campaign covered roughly 2,100 compounds. About 260 (12%) were called active. About 58% were inconclusive and are not listed. Calls follow the shape of the dose curve; as a rule, active = well fitted cell-killing curve with a large enough effect; inconclusive = small, poorly fitted or top-dose-only effect, or effect the other way; inactive = flat fitted curve, though single readings scatter. Some of the results follow.

Assay: Viability Counterscreen for Confirmatory qHTS for Inhibitors of ATXN expression; also: nearly all actives have a fitted effect of over 50% in size
Details: HEK-293 ATXN2-luc cells viability, CellTiter-Fluor, 24 h; activity change, negative = cytotoxicity: at the top concentration
From the text: PI: Daniel Scoles Ph.D. University of Utah School of Medicine, Salt Lake City, Utah MLPCN Grant: NS073009 Spinocerebellar ataxia type 2 (SCA2) is a multisystem neurodegenerative disease caused by a dominantly acting mutation leading to expansion of a polyQ domain in the ataxin-2 protein (ATXN2). SCA2 patients develop progressive ataxia and later lose function in other neuronal systems. Prominent parkinsonian signs develop in some patients. Like many neurodegenerative disorders, no symptomatic or disease-modifying treatments are known. The primary objective of the proposed research is to identify compounds inhibiting ATXN2 expression and to test them for efficacy in SCA2 mouse models. We have developed a cell-based assay paired with an in vivo mouse model using identical luciferase expression constructs. This approach takes advantage of an ATXN2-luciferase transgene, with the luciferase gene flanked by the upstream and downstream portions of the ATXN2 gene. Here we describe a 5-7 dose quantitative high thoroughput screen (qHTS) for compounds lowering ATXN2 expression. We screened the NIH Molecular Libraries Small Molecule Repository (MLSMR) and NCGC's mechanistically annotated (MIPE) and drug repurposing (NPC) collections of compounds for lowering expression of an ATXN2-luciferase reporter in HEK-293 cells. The assay is a multiplexed cell viability assay to ensure target reduction in the absence of cytotoxicity. Secondary qHTS assays included a CMV-luciferase reporter expressed in HEK-293 cells as well as a biochemical assay using recombinant luciferase to detect inhibitors of the reporter enzyme. Compounds that inhibit ATXN2 expression but is not cytotoxic were selected for confirmatory and secondary screens.
PROTOCOL TABLE (as described by Inglese J, Shamu CE and Guy RK. 2007) SEQUENCE No. (e.g., 1, 2, 3, etc.); […] (e.g., Cells, Incubation, Reagent, etc.); VALUE; DESCRIPTION. 1; Cells; 4 uL; white, solid bottom, 1536-well Greiner assay plate. 2; Incubation; 2 hr; 37 degree C in 5% humidified CO2. 3; Compounds; 23 nL; Kalypsis pintool (Wako USA) equipped with a 1536-well pin head. 4; Incubation; 24 hr; 37 degree C in 5% humidified CO2. 5; Reagent; 1 uL; Gly-Phe-7-Amino-4-trifluoromethylcoumarin. 6; Incubation; 30 min; 37 degree C in 5% humidified CO2. 7; Detection; Fluorescence; ViewLux plate reader (PerkinElmer). 8; Reagent; 3 uL; SteadyGlo luciferase solution (Promega). 9; Incubation; 5 min; room temperature. 10; Detection; Luminescence; ViewLux plate reader (PerkinElmer). NOTES (numbers refer to Sequence numbers above) 1. S2 cells expressing ATXN2-luciferase reporter were suspended in phenol-red free DMEM and dispensed in assay plates using a Multidrop Combi dispenser (Thermo Fisher Scientific). Wells containing medium only were plated on each plate, and values were used to normalize (100% inhibition) in the luciferase and CellTiter-Fluor assays. 2. Assay plates were incubated. Evaporation was prevented by covering assay plates with metal lids containing holes to allow gas diffusion. 3. Compounds were added in a dose response manner with the final concentrations of 57, 11.4, 2.28, 0.46, 0.091, 0.018, 0.0037 uM. Vehicle-only plates, with DMSO being pin-transferred to columns 5-48, were inserted uniformly at the beginning and the end of each library to monitor and record any shifts in assay performance. 5. 125 uM Gly-Phe-7-Amino-4-trifluoromethylcoumarin (MP Biomedicals) working concentration was used at a final concentration of 25 uM. 7. To assess cell viability; the assay plates were read using the ViewLux high-throughput CCD imager (PerkinElmer), wherein single end-point fluorescence measurement was acquired (excitation 405/10; emission 540/25 nm). 8. Detection reagent SteadyGlo Luciferase (Promega) was added to the assay plate. 10. Luminescence is then measured on the ViewLux imager equipped with a clear emission filter using a 2 sec exposure. […]
Potency is read from the fitted curve at half-maximal effect.

SMILES	Potency	activity change, negative = cytotoxicity
CCOC(=O)[C@]12Cc3ccsc3[C@H]1N(Cc1ccccc1)C(=O)c1ccccc12	–	-19.3% (inactive)
Cc1cccc(-n2c(/C=C/c3ccc([N+](=O)[O-])o3)nc3ccccc3c2=O)c1	7.08 µM (active)	–
COc1ccc(CCNCc2ccc(F)cc2)cc1OC	–	-5.15% (inactive)
CCOC(=O)c1c(N)n(CCN2CCCCC2)c2nc3ccccc3nc12	–	4.3% [at 57.5 µM] (inactive)
CCC1(OC(=O)CN)C(=O)OCc2c1cc1n(c2=O)Cc2cc3ccccc3nc2-1 (stereo not drawn)	–	0.438% (inactive)
CC(C)(C)n1nnnc1C(CCc1ccccc1)N1CCC(n2c(=O)[nH]c3ccccc32)CC1 (stereo not drawn)	22.4 µM (active)	–
CC[C@@]1(O)C(=O)OCc2c1cc1n(c2=O)Cc2cc3c(NC(=O)CN)cccc3nc2-1	–	11.8% (inactive)
C#CCCC[C@@H]1OC(=O)CNC(=O)C([C@@H](C)CC)NC(=O)[C@@H]2CCCN2C(=O)C([C@@H](C)CC)OC(=O)[C@H](Cc2ccccc2)N(C)C(=O)[C@H](C(C)C)NC(=O)C1(C)C (stereo partly drawn)	22.4 µM (active)	–
O=C1NC(=O)N(CCc2ccc(F)cc2)C(=O)/C1=C/C=C/c1ccccc1	11.2 µM (active)	–
CCCCCn1c(NC(=O)c2ccco2)c(C(=O)OCC)c2nc3ccccc3nc21	28.2 µM (active)	–
CSCCC(c1nnnn1-c1c(C)cccc1C)N1CCC2(CC1)C(=O)NCN2c1ccccc1 (stereo not drawn)	31.6 µM (active)	–
COc1ccc(N=Cc2c(O)n(-c3ccc(C)cc3)c(=O)[nH]c2=O)cc1	–	0.886% [at 57.5 µM] (inactive)
COC(=O)C(O)(c1ccc(NC(=S)NC(=O)c2ccc(Cl)cc2Cl)c(C)c1)C(F)(F)F (stereo not drawn)	–	-15.9% (inactive)
COc1cccc2c1C(=O)c1c(O)c3c(c(O)c1C2=O)CC(O)(C(C)=NO)CC3OC1CC(N)C(O)C(C)O1 (stereo not drawn)	17.8 µM (active)	–
O=c1[nH]c2ccccc2n1C1CCN(C(CCc2ccccc2)c2nnnn2C2CCCC2)CC1 (stereo not drawn)	22.4 µM (active)	–
CN1C2CCC1/C(=C/c1ccccn1)C(=O)/C2=C\c1ccccn1	1.26 µM (active)	–
Cc1c2ccncc2c(C)c2c1[nH]c1ccccc12	22.4 µM (active)	–
O=[N+]([O-])c1oc2ccc3ccccc3c2c1CCO	28.2 µM (active)	–
NC(Cc1ccc(Cl)cc1)c1csc(Nc2ccccn2)n1 (stereo not drawn)	25.1 µM (active)	–

SMILES	Potency	activity change, negative = cytotoxicity
C[C@]12CC[C@H](O)C[C@H]1CC[C@@H]1C2CC[C@]2(C)[C@@H](C3=CC(=O)OC3)[C@@H](O)C[C@]12O (stereo partly drawn)	–	-28.4% (inactive)
N#Cc1cn(C2OC(CO)C(O)C2O)c2ncnc(N)c12 (stereo not drawn)	–	-24.1% (inactive)
CCCCCCC(=O)N/N=C/c1c(O)n(CCCC)c(=S)[nH]c1=O	–	-27.8% [at 57.5 µM] (inactive)
CC(=O)OC1(C)CC(C)C(=O)C(C(O)CC2CC(=O)NC(=O)C2)C1 (stereo not drawn)	–	-36.1% (inactive)
CCCCCn1c(=O)c(C(=O)NCc2ccccn2)c(O)c2ccccc21	–	-17.6% (inactive)
O=C(NN=Cc1ccc(N(CCCl)CCCl)cc1)c1cc(=O)[nH]c(=O)[nH]1	–	-23.7% [at 57.5 µM] (inactive)
CCn1c(O)c(/C=N/NC(=O)c2ccccc2)c(=O)n(CC)c1=S	–	-20.6% [at 57.5 µM] (inactive)
C=CCCC[C@@H]1OC(=O)CNC(=O)C([C@@H](C)CC)NC(=O)[C@@H]2CCCN2C(=O)C([C@@H](C)CC)OC(=O)[C@H](Cc2ccccc2)N(C)C(=O)[C@H](C(C)C)NC(=O)C1(C)C (stereo partly drawn)	3.16 µM (active)	–
O=C(Nc1ccc(OC(=O)N2CCCCC2)cc1)N1CCOCC1	–	-9.64% [at 57.5 µM] (inactive)
Cc1ccc(/C=C2\C(=O)NC(=S)N(c3ccccc3F)C2=O)s1	8.91 µM (active)	–
CC(C)CCNC(=O)c1c(N)n(Cc2ccc3c(c2)OCO3)c2nc3ccccc3nc12	–	-11.5% [at 57.5 µM] (inactive)
C1=NCCc2c1[nH]c1ccccc21	–	-16.8% (inactive)
Cc1cccc(C)c1-n1nnnc1C(c1cc2ccccc2o1)N1CCC(n2c(=O)[nH]c3ccccc32)CC1 (stereo not drawn)	8.91 µM (active)	–
N#Cc1c(Br)n(C2OC(CO)C(O)C2O)c2ncnc(N)c12 (stereo not drawn)	–	-19.5% (inactive)
COC(=O)c1nc(-c2ccc3c(n2)C(=O)C(N)=C(OC)C3=O)c(N)c(-c2ccc(OC)c(OC)c2O)c1C	15.8 µM (active)	–
COC1C(O)C(C)OC(OC2C(Oc3cccc4c(O)c5c(=O)oc6ccc(C)c7c(=O)oc(c34)c5c67)OC(C)C(O)C2O)C1O (stereo not drawn)	–	9.42% (inactive)
CCC(C)N1C(=O)/C(=C\c2cnc(N(C)C)nc2)C(=O)NC1=S (stereo not drawn)	–	-15.9% [at 57.5 µM] (inactive)
c1ccc2sc(N3CCNCC3)nc2c1	–	-9.18% [at 57.5 µM] (inactive)
CC(=NCCc1c[nH]c2ccccc12)c1c(O)n(Cc2ccccc2)c(=O)[nH]c1=O	–	-15% [at 57.5 µM] (inactive)
